Most compounds without a hit are left out; they make up all but 3.4% or so of the library.
ADAM17 inh: inhibitors of human ADAM17; P78536; recombinant ADAM17, EDANS/DABCYL FRET peptide cleavage; inhibition, % at 6.95 µM; 370,000 compounds, 0.83% hits;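 active = inhibition above the mean of compounds lying between control limits plus 3 SD, set per campaign, cut at about 8.5% in these data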
Target sequence (P78536 215-824 limits assumed): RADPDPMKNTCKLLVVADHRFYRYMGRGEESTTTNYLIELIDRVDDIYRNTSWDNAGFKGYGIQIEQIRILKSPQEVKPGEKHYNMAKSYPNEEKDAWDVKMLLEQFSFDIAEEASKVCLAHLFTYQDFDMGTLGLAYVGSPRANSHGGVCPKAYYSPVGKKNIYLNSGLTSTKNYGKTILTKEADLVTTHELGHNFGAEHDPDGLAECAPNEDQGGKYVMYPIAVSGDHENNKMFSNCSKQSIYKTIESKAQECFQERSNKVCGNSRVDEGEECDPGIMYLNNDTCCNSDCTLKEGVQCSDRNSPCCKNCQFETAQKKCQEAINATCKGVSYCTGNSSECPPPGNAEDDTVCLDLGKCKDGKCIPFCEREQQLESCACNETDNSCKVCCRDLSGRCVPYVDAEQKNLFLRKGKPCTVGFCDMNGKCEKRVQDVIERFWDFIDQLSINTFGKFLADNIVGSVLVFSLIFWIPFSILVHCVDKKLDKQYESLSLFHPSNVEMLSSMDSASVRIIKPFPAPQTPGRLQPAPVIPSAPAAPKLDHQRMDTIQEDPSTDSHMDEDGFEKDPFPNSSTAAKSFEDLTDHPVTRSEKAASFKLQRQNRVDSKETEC
ADAM10 inh: inhibitors of human ADAM10; AID 720582; 370,000 compounds, 0.62% hits; O14672; recombinant ADAM10, EDANS/DABCYL FRET peptide cleavage, 3 h; inhibition, % at 7 µM;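 active = inhibition above a per-campaign cutoff equal to the mean of compounds falling between control-based bounds plus 3 SD, cut at about 20% in these data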
PLCb3 inh: blocks human PLC-beta3 enzyme activity; inhibition, % at 12.2 µM; Q01970; AID 720704; Purified PLC-beta3, fluorogenic substrate, fluorescence; 370,000 compounds, 0.18% hits; in the data active = inhibition above about 11%
proKLK7 act: activators of human kallikrein-7 zymogen. AID 652039. P49862. 370,000 compounds, 0.9% hits. purified proKLK7, EDANS-DABCYL substrate fluorescence; 100% is mature enzyme control, 0% vehicle. activation, % at 7 µM;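 active = activation above the mean of all tested compounds plus 3 SD, computed per campaign excluding outliers beyond control limits, cut at about 13% in these data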
PLC-gamma1 inh: blocks human PLC-gamma1 enzyme activity. P19174. purified PLC-gamma1, fluorogenic substrate, fluorescence. inhibition, % at 12.2 µM. 370,000 compounds, 0.84% hits; in the data active = inhibition above about 9.5%
sPLA2-III inh: Blocks human group III sPLA2 activity; Q9NZ20; QFRET BODIPY PC-A2 liposome hydrolysis, fluorescence; inhibition, % at 12.2 µM; 370,000 compounds, 0.56% hits; AID 743126;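 active = inhibition above mean plus 3 SD of compounds lying within the high and low control bounds, cut at about 19% in these data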
ADAM10 ctr: ADAM10 inhibition, counter-screen for ADAM17 exosite hits; shares compounds with ADAM17 inh; recombinant ADAM10, EDANS/DABCYL FRET peptide cleavage, 3 h; inhibition, % at 6.95 µM; 2,900 compounds, 47% hits;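 active = mean inhibition over the triplicate runs exceeds the activity threshold set in the earlier primary screen, cut at about 20% in these data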
ADAM17 confirm: human ADAM17 inhibition, confirmation; inhibition, % at 6.95 µM; recombinant ADAM17, EDANS/DABCYL QFRET peptide cleavage; AID 743257; 2,900 compounds, 65% hits; shares compounds with ADAM17 inh;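 active = mean inhibition across replicates above the hit cutoff set in the primary screen, cut at about 8.5% in these data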
Numbers stand for hits.

Screening Cn1cnc(NCc2ccccc2)c1[N+](=O)[O-] returned ADAM17 inh inactive, ADAM10 inh inactive, PLCb3 inh inactive, proKLK7 act inactive, PLC-gamma1 inh inactive and sPLA2-III inh inactive.
`CS(=O)(=O)c1ccc(C(=O)Nc2cccc(-c3nc4ccccc4[nH]3)c2)cc1` gave ADAM17 inh 9.2, ADAM10 inh inactive, PLCb3 inh inactive, proKLK7 act inactive, PLC-gamma1 inh inactive, sPLA2-III inh inactive, ADAM10 ctr inactive and ADAM17 confirm inactive.
O=C(NCC(c1ccc(F)cc1)N1CCOCC1)c1ccc(Br)o1 (stereo unspecified) was read as ADAM17 inh 11.2, ADAM10 inh inactive, PLCb3 inh inactive, proKLK7 act inactive, PLC-gamma1 inh inactive, sPLA2-III inh inactive, ADAM10 ctr inactive and ADAM17 confirm 11.2.
For Cc1cc(C)cc(N(CC(=O)Nc2cccc(C)c2C)S(=O)(=O)c2c(C)[nH]c(=O)[nH]c2=O)c1 the results were ADAM17 inh inactive, ADAM10 inh inactive, PLCb3 inh inactive, proKLK7 act inactive, PLC-gamma1 inh inactive and sPLA2-III inh inactive.
For O=C(Nc1cccc(Cl)c1)c1ccc(OC(=S)N2CCOCC2)cc1 the results were ADAM17 inh inactive, ADAM10 inh inactive, PLCb3 inh inactive, proKLK7 act inactive, PLC-gamma1 inh inactive and sPLA2-III inh inactive.
`Cc1ccc(S(=O)(=O)NC(=O)COc2cc(C)ccc2C(C)C)cc1` gave ADAM17 inh inactive, ADAM10 inh inactive, PLCb3 inh inactive, proKLK7 act inactive, PLC-gamma1 inh inactive and sPLA2-III inh inactive.
`CC(C)(C)c1ccc(C2(C)NC(=O)N(CC(=O)c3ccc[nH]3)C2=O)cc1` (stereo unspecified) gave ADAM17 inh 11.0, ADAM10 inh inactive, PLCb3 inh inactive, proKLK7 act inactive, PLC-gamma1 inh inactive, sPLA2-III inh inactive, ADAM10 ctr inactive and ADAM17 confirm inactive.
For COc1ccc([C@H]2C[C@H](n3cc(COC(=O)c4ccccc4)nn3)[C@@H](O)CN2Cc2cccs2)cc1 the results were ADAM17 inh 12, ADAM10 inh inactive, PLCb3 inh inactive, proKLK7 act inactive, PLC-gamma1 inh inactive, sPLA2-III inh inactive, ADAM10 ctr 32 and ADAM17 confirm 14.
Screening O=[N+]([O-])c1ccc(CNc2ccc(Cl)cc2)s1 returned ADAM17 inh inactive, ADAM10 inh inactive, PLCb3 inh inactive, proKLK7 act inactive, PLC-gamma1 inh inactive and sPLA2-III inh inactive.
Oc1ccc(C[C@H]2CNC(=S)N2CC2CCCN2C[C@H](Cc2ccccc2)N2C[C@H](Cc3ccc(O)cc3)N(CCc3ccccc3)C2=S)cc1 (stereo partly specified) was read as ADAM17 inh 10, ADAM10 inh inactive, PLCb3 inh inactive, proKLK7 act inactive, PLC-gamma1 inh inactive, sPLA2-III inh inactive, ADAM10 ctr 44 and ADAM17 confirm 22.
`CCc1cc(C(=O)Cc2cnn(-c3ccccc3)c2)c(O)cc1O` gave ADAM17 inh inactive, ADAM10 inh inactive, PLCb3 inh inactive, proKLK7 act inactive, PLC-gamma1 inh inactive and sPLA2-III inh inactive.
`Cc1occc1C(=O)Nc1ccccc1C(=O)O` gave ADAM17 inh inactive, ADAM10 inh inactive, PLCb3 inh inactive, proKLK7 act inactive, PLC-gamma1 inh inactive and sPLA2-III inh inactive.
`CCCc1cc(-c2[nH]ncc2-c2ccc3c(c2)OCCCO3)c(O)cc1OC` gave ADAM17 inh 10.1, ADAM10 inh inactive, PLCb3 inh inactive, proKLK7 act inactive, PLC-gamma1 inh inactive, sPLA2-III inh inactive, ADAM10 ctr 27.7 and ADAM17 confirm 12.5.
Screening COc1ccc(NC2=NC(=S)N(c3ccccc3C)C23CCCCC3)cc1 returned ADAM17 inh inactive, ADAM10 inh inactive, PLCb3 inh inactive, proKLK7 act inactive, PLC-gamma1 inh inactive and sPLA2-III inh inactive.
`Cc1ccc(OCCC(=O)OCC(=O)Nc2ccc(C)c(S(=O)(=O)N3CCOCC3)c2)cc1` gave ADAM17 inh 9.1, ADAM10 inh inactive, PLCb3 inh inactive, proKLK7 act inactive, PLC-gamma1 inh inactive, sPLA2-III inh inactive, ADAM10 ctr inactive and ADAM17 confirm inactive.
